# Screens: PubChem, National Center for Advancing Translational Sciences (NCATS)
# Pf growth 96h: P. falciparum growth inhibition at 96 hours; P. falciparum luciferase reporter growth, 96 h; Potency, µM (highest dose often 28.7 µM), without a hit: at the highest dose activity change, negative = inhibition, hits mostly inhibitors; hit rate 6.9% among 320,000; AID 504834; note: potency is the fitted concentration of half-maximal effect; % is set by controls: 0 for no effect and ±100 for the full control effect
#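 P. falciparum expressing integrated firefly luciferase grown in erythrocytes (2% hematocrit, 0.05% parasitemia final) with compounds for 96 hours at 37 C, 5% CO2. Growth inhibition read as loss of luminescence after adding luciferase detection reagent.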
# AMA1 RON2 block: disrupts binding of P. falciparum AMA1 to RON2; AlphaScreen AMA1-biotinylated RON2 peptide binding; Potency, µM (series often up to 58.2 µM), for the others: top-dose activity change, negative = inhibition, usual class: inhibitors; hit rate 0.2% among 360,000; AID 720542;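 note: potency is the fitted concentration of half-maximal effect; 0% = vehicle wells and -100% = peptide control; nearly all actives have a fitted effect of over 45% in size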
#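 AMA1 (3D7) with his tag at 25 nM final met compounds first, then biotinylated RON2 peptide at 25 nM; detection used donor plus acceptor beads, 10 µg/mL apiece, read by AlphaScreen after 30 min at room temperature.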
# Shiga toxin inh: Shiga toxin inhibition; hit rate 9.2% among 290,000; Vero cells, Shiga toxin protein synthesis inhibition reporter; inhibition, % at 38.7 µM; in the data active = inhibition mostly above about 28%, no sharp cut-off; inactive = mostly below about 43%; note: 0% is about no effect
# CHX counter: counter-screen hit for Shiga toxin inhibitors, cycloheximide | cell reporter, cycloheximide protein synthesis inhibition counterscreen | max response, % | hit rate 12% among 300,000; in the data active = max response mostly above about 13%, no sharp cut-off; inactive = mostly below about 14%; note: read at 38.3 µM for the half of the compounds with a filed dose; 0% is about no effect
# Pf growth 48h: P. falciparum growth inhibition at 48 hours (one generation). AID 504832. hit rate 5.9% among 310,000. P. falciparum luciferase growth in erythrocytes, 48 h. Potency, µM (series often up to 28.7 µM), for inactives: at the top dose activity change, negative = inhibition, usual class: inhibitors; note: potency is the fitted concentration of half-maximal effect; % is set by controls: 0 for no effect and ±100 for the full control effect
#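 Here the parasites carry a stable luciferase gene and grow inside erythrocytes in Albumax-based RPMI medium with compound for one erythrocytic cycle. Activity is scored as loss of luminescent signal.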
# HCV inhibitor: HCV inhibition | Huh7.5.1 HCVcc-Cre infection, luciferase reporter, 44 h | Potency, µM (titrated, usually from 41.8 µM), for inactives: at the highest dose activity change, negative = inhibition, usual class: inhibitors | hit rate 3.4% among 340,000; note: potency is the fitted concentration of half-maximal effect; % is set by controls: 0 for no effect and ±100 for the full control effect
#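 Whole-lifecycle infectious HCVcc-Cre system; cells 1,000/well, compound then virus (~0.5 moi) added 4 h after plating, 44 h culture. Luciferase read 15 sec following 15 min substrate incubation, room temp.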
# * marks the source's active call; other numbers are inactive results; ? = inconclusive; . = no result shown; [ ] = dose if it differs, or a comment. Sampled rows, rich in hits. Any-hit rate of the full collection: about 21%. Unless noted, calls come from the whole dose curve; as a rule, active = well fitted curve in the direction sought with a large enough effect; inconclusive = small, poorly fitted or top-dose-only effect, or another doubt; inactive = no such curve, though single readings can be large; an effect the other way counts as inactive or inconclusive.
SMILES,Pf growth 96h,AMA1 RON2 block,Shiga toxin inh,CHX counter,Pf growth 48h,HCV inhibitor
COc1ccc(CC(=O)Oc2ccc(Cl)cc2Br)cc1S(=O)(=O)N1CCOCC1,2%,-3%,.,.,0%,22%
O=C(Nc1ccc(CN2CCCCC2)cc1)c1cccc(F)c1,13%[5.75 µM],26%,39*,31*,9%,3%
C=C1CN(C(C(=O)OC)C(C)C)S(=O)(=O)c2ccc(F)cc21 (centres undefined),.,.,-6,7,.,.
O=C(C[n+]1ccc2ccccc2c1)Nc1cc(C(F)(F)F)ccc1Cl,?,20%,-14,-9,1.3µM*,?
CC(=O)n1nc(-c2ccc(Cl)cc2)nc1NCc1ccco1,35%,3%,50*,31*,.,-28%
Cc1ccc(-c2csc(NC(=O)CSc3nc(C)cc(=O)[nH]3)n2)cc1,?,1%,28,31*,.,-14%
COc1ccc(OC)c(CNC(=O)CCc2cn(C)c3ccccc23)c1,3.7µM*,0%,-7,-2,8%,-17%
O=C(c1cccc(Br)c1)N1CCN(S(=O)(=O)N2CCCCC2)CC1,14%,-16%,-11,-10,16%,4%
CCN(CC)C(=O)C1CCCN(Cc2ccc3ccccc3c2)C1 (centres undefined),13µM*,-2%,-5,-2,9%,-18%
CC(=O)c1cccc(NC(=O)N2C3CCCC2CC(NC(=O)C2CC2)C3)c1 (centres undefined),-4%,-14%,-5,-3,4%,-3%
Cn1c(SCc2ccccn2)nnc1-c1cnccn1,-1%,0%,57*,38*,39%,8%
C/C(=N\Nc1ccccc1)c1c(O)[nH]c(=O)[nH]c1=O,7%,5%,10,8,-21%,-11%
O=[N+]([O-])c1nn(-c2ccc(Cl)cc2)n(O)c1=NCc1ccccc1,23%,-6%,61,36*,172%,-5%
O=C(Nc1ccccc1)c1ccc(OC(=O)c2ccccc2)cc1,?,-5%,13,-1,35%,-28%
CCc1cc(C(=O)N(CCCOC)c2c(N)n(Cc3ccccc3)c(=O)[nH]c2=O)sc1C,1%,-3%,.,.,?,?
O=C(c1ccc(-c2nnc(Nc3cccc(Cl)c3)c3ccccc23)cc1)N1C[C@H]2C[C@H](C1)c1cccc(=O)n1C2,6.6µM*,-21%,-20,1,13µM*,-27%
C(=C\c1nc2ccccc2[nH]1)/c1ccccc1,?,9%,68*,21*,-35%,11µM*
CC(Cc1ccccn1)NC(=O)c1ccc(OC2CCN(CCc3ccccc3)CC2)cc1 (centres undefined),13%,-5%,47*,29*,12µM*,?
CCN1C(=O)[C@@H]2[C@@H](c3ccc(-c4ccc(C(C)=O)cc4)c(OC)c3)N3CCC[C@@]3(C(=O)OC)[C@@H]2C1=O,6.6µM*,-17%,.,.,10µM*,-6%
CN1C(=O)C(N=Nc2ccc([N+](=O)[O-])cc2)SC1=S (centres undefined),.,-28%,.,.,.,-5%
CC(C)CC(c1nnnn1Cc1ccc2c(c1)OCO2)N1CCC(C(N)=O)CC1 (centres undefined),37%,-9%,13,-3,-3%,4%
Cc1ccc(C)c2sc(NC(=O)C3CC3)nc12,58%,-8%,-3,1,7%,?
CC(=O)n1cc([C@H]2C=C(C(N)=O)O[C@@H](OCc3ccc(CO)cc3)C2)c2ccccc21,.,-1%,.,.,.,2.8µM*
COc1ccc(NCc2nc3ccccc3n2CCOc2ccc(C)cc2)cc1,35%,?,47*,28*,-1%,8.9µM*
CN(C)CCCN(C(=O)c1ccc(S(=O)(=O)N(C)C)cc1)c1nc2cc3c(cc2s1)OCO3,18%,6%,14,8,?,-26%
SMILES,Pf growth 96h,AMA1 RON2 block,Shiga toxin inh,CHX counter,Pf growth 48h,HCV inhibitor
S=c1sscc1-c1ccccc1,.,20µM*,.,.,.,-5%
O=C(Nc1nc(-c2ccc(-c3ccccc3)cc2)cs1)C1=COCCO1,31%,-11%,10,7,10%,2%
Oc1cc2c(cc1O)[C@H]1c3ccc(O)c(O)c3OC[C@@]1(O)C2,6.6µM*,32µM*,.,.,3.7µM*,?
Cc1cc2c(c(C#N)c1C)NC=NC2C (centres undefined),.,17%,.,.,.,.
Cc1cccc(Nc2ccccc2C(=O)OCC(=O)NCc2ccco2)c1C,12µM*,-4%,30,19,?,-16%
O=C(NN1C(=O)c2ccccc2C1=O)C1C2CCCCC21 (centres undefined),-27%,4%,8,11*,35%,-6%
O=C(NNC(=O)c1cc(-c2ccncc2)nc2ccccc12)Nc1ccc(F)cc1,45%,90%,-8,-2,?,-8%
O=C(NCc1ccco1)c1ccccc1Nc1ccc(F)cc1,14%,6%,23,-3,0%,-4%
CC(=O)N1CCc2cc(S(=O)(=O)NCCC(=O)NC3CCCCCC3)ccc21,86%,-1%,-2,9,2%,-28%
O=[N+]([O-])c1ccc(COc2cccc(CN3CCCCC3)c2)cc1,.,-12%,.,.,.,?
CC1CCC(NC(=O)c2ccc3nc[nH]c3c2)CC1 (centres undefined),56%,-10%,47*,41*,42%,2%
CCOC(=O)c1nc2cc3n(c(CC(C)C)c-2c1C)CC(C)=C3C,3.3µM*,3%,-4,-3,1.2µM*,-27%
COc1ccccc1/C=C(/C#N)C(=O)O,1%,1%,-5,6,4%,-8%
COC(=O)c1ccc(CSc2nc3c(c(=O)[nH]2)CCC3)cc1,.,-1%,.,.,.,.
O=C(CCOc1ccccc1)NNC(=O)c1ccccc1,.,24%,.,.,.,0%
Cc1ccccc1NC(=O)c1ccc(NS(=O)(=O)c2cc(C(C)(C)C)cc(C)c2C)cc1,11%,19%,-6,-5,-8%,?
COc1ccc(NS(=O)(=O)c2cccc(C(=O)NCC(c3cccs3)N3CCOCC3)c2)cc1 (centres undefined),.,0%,.,.,.,-5%
COc1cc(C(C)=O)ccc1OCc1cc(C(=O)N(C)CCC2CCCCO2)no1 (centres undefined),-11%,3%,101*,53*,-6%,10%
